Measurements taken from PubChem BioAssay (Tox21).
Records with an inconclusive call do not appear. Where a call stands in place of a potency, no number is given. Active and inactive are the calls of the source. Unless noted, the call rests on the fitted dose curve; in most records, active means well fitted cell-killing curve with a large enough effect in the repeat runs; inconclusive means weak or mixed curves, or effect the other way; inactive means no such curve, though single readings can be large or run the other way.

Target: Peroxisome proliferator-activated receptor gamma (Homo sapiens) (UniProt P37231)
Experiment: qHTS assay to identify small molecule agonists of the peroxisome proliferator-activated receptor gamma (PPARg) signaling pathway (AID 743094; active means well fitted activation curve with a large enough effect in the signal ratio in the repeat runs, not every such curve was filed as active; the % refers to the signal ratio)
Conditions: HEK293H PPARg-UAS-bla, beta-lactamase FRET ratio, 17 h; series mostly up to 57 µM
How it was run: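 Stably transfected HEK293H cells (GeneBLAzer PPARg UAS-bla) were incubated with test substances for 17 h at 37C after a 5 h pre-incubation; beta-lactamase activity was then detected by FRET substrate fluorescence.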

Peroxisome proliferator-activated receptor gamma (Homo sapiens), sequence (P37231 whole entry, looked up): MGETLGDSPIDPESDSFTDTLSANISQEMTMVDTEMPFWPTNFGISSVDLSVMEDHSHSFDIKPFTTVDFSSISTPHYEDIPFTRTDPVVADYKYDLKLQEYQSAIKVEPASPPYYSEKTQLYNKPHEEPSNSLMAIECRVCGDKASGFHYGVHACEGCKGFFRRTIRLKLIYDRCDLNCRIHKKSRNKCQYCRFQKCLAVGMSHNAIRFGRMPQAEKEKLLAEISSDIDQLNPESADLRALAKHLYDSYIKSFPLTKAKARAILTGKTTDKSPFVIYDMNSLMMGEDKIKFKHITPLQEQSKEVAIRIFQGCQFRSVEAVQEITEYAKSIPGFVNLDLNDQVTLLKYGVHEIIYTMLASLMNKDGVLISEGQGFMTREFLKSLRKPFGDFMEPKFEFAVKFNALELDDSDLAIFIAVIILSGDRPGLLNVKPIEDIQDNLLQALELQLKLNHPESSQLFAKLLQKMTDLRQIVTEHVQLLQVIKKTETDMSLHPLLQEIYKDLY

Q: With `Clc1ccc(C2(Cn3cncn3)CC(Br)CO2)c(Cl)c1` (stereo unspecified) as the compound, how does the Potency read?
A: The Potency was “inactive”.

Q: Which Potency does the source give for `Clc1cc(C(Cl)(Cl)Cl)cnc1Cl` here?
A: Its Potency is “inactive”.

Q: Which Potency does the source give for `CC(=O)c1cc2c(cc1C)C(C)(C)C(C)CC2(C)C` (stereo unspecified) here?
A: The Potency was “inactive”.

Q: Which Potency does the source give for `C=C(C#N)CCC#N` here?
A: Its Potency is “inactive”.

Q: For `C=CC(=O)OCCCCO`, which Potency is on record?
A: Its Potency is “inactive”.

Q: With `COP(=S)(OC)Oc1ccc([N+](=O)[O-])cc1Cl` as the compound, how does the Potency read?
A: The Potency was “inactive”.

Q: For `O=S(=O)(O)C(F)(F)C(F)(F)C(F)(F)C(F)(F)F`, which Potency is on record?
A: Its Potency is “inactive”.

Q: With `CC1CC(CC2CCC(N)C(C)C2)CCC1N` (stereo unspecified) as the compound, how does the Potency read?
A: The Potency was “inactive”.

Q: With `O=S1OC[C@@H]2[C@H](CO1)[C@]1(Cl)C(Cl)=C(Cl)[C@@]2(Cl)C1(Cl)Cl` (stereo partly specified) as the compound, how does the Potency read?
A: Its Potency is “inactive”.

Q: For `O=C(O)C(F)(F)C(F)(F)C(F)(F)C(F)(F)C(F)(F)C(F)(F)C(F)(F)C(F)(F)C(F)(F)F`, which Potency is on record?
A: Its Potency is “inactive”.

Target: Peroxisome proliferator-activated receptor gamma (Homo sapiens) (UniProt P37231)
Experiment: qHTS assay to identify small molecule antagonists of the peroxisome proliferator-activated receptor gamma (PPARg) signaling pathway (AID 743191; calls by dose curve; further: nearly all actives have a fitted effect of over 30% in size; further: potency means the concentration at half of the fitted maximal effect)
Conditions: HEK293H PPARg-UAS-bla, beta-lactamase ratio, antagonist, 17 h; series mostly up to 62.6 µM
How it was run: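 GeneBLAzer PPARg UAS-bla HEK293H cells carrying a UAS-driven beta-lactamase reporter were plated at 3000 cells/well, preincubated 5 h at 37C, then given compound for 17 h at 37C; LiveBLAzer B/G FRET substrate was read after 1 h at room temperature.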

Q: Which Potency does the source give for `C=CC(=O)OCC(C)O` (stereo unspecified) here?
A: The Potency was “inactive”.

Q: For `C=CC(=O)OCCCCO`, which Potency is on record?
A: Its Potency is “inactive”.

Q: Which Potency does the source give for `COP(=S)(OC)Oc1ccc([N+](=O)[O-])cc1Cl` here?
A: The Potency was “inactive”.

Q: With `ClCc1cccc(Cl)c1` as the compound, how does the Potency read?
A: Its Potency is “inactive”.

Q: For `O=S1OC[C@@H]2[C@H](CO1)[C@]1(Cl)C(Cl)=C(Cl)[C@@]2(Cl)C1(Cl)Cl` (stereo partly specified), which Potency is on record?
A: Its Potency is “inactive”.

Q: Which Potency does the source give for `O=C(CBr)Nc1ccc(Cl)cc1C(=O)c1ccccc1F` here?
A: Its Potency is “inactive”.

Q: With `O=C(N[C@H](c1ccccc1)[C@@H]1CN2CCC1CC2)c1c(Cl)ccc(C(F)(F)F)c1Cl` as the compound, how does the Potency read?
A: The Potency was 4.97 µM (active).

System: not listed separately
Experiment: qHTS assay to identify small molecule antagonists of the peroxisome proliferator-activated receptor gamma (PPARg) signaling pathway - cell viability counter screen (AID 743194); further: nearly all actives have a fitted effect of over 55% in size; further: potency means the concentration at half of the fitted maximal effect
Conditions: PPARg-bla HEK293H viability, CellTiter-Glo luminescence, 17 h; Potency: co-treated with 50 nM rosiglitazone; series mostly up to 62.6 µM
How it was run: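 PPARg-UAS-bla HEK293H cells were plated, rested 5 h at 37 C, then treated with compounds plus rosiglitazone (50 nM final) for 17 h at 37 C; viability was then read by CellTiter-Glo luminescence after 30 min at room temperature.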

Q: With `NCCCNCCCN` as the compound, how does the Potency read?
A: Its Potency is “inactive”.

Q: Which Potency does the source give for `CN1C[C@H](CNC(=O)OCc2ccccc2)C[C@@H]2c3cccc4c3c(cn4C)C[C@H]21` here?
A: The Potency was 26.6 µM (active).

Q: With `COC1=CC(=O)O[C@@H](CCc2ccccc2)C1` as the compound, how does the Potency read?
A: The Potency was “inactive”.

Q: Which Potency does the source give for `CCCCc1c(C)nc(NCC)nc1OS(=O)(=O)N(C)C` here?
A: The Potency was “inactive”.

Q: With `Clc1ccc(C2(Cn3cncn3)CC(Br)CO2)c(Cl)c1` (stereo unspecified) as the compound, how does the Potency read?
A: Its Potency is “inactive”.

Q: With `CC(=O)c1cc2c(cc1C)C(C)(C)C(C)CC2(C)C` (stereo unspecified) as the compound, how does the Potency read?
A: The Potency was “inactive”.

Q: With `C=C(C#N)CCC#N` as the compound, how does the Potency read?
A: The Potency was “inactive”.

Q: With `C=CC(=O)OCCCCO` as the compound, how does the Potency read?
A: The Potency was “inactive”.

Q: For `CCO[C@H]1O[C@@H]2OC3(C)CC[C@H]4[C@H](C)CC[C@@H]([C@H]1C)[C@@]24OO3`, which Potency is on record?
A: Its Potency is “inactive”.

Q: With `CO/N=C(/C(=O)OC)c1ccccc1COc1ccccc1C` as the compound, how does the Potency read?
A: Its Potency is “inactive”.

Q: Which Potency does the source give for `C[C@]12CC[C@H]3[C@@H](CCC4=CC(=O)CC[C@@H]43)[C@@H]1CC[C@@H]2OC(=O)CCC1CCCCC1` here?
A: Its Potency is “inactive”.

Q: With `CC1CC(CC2CCC(N)C(C)C2)CCC1N` (stereo unspecified) as the compound, how does the Potency read?
A: Its Potency is “inactive”.

Q: With `ClCc1cccc(Cl)c1` as the compound, how does the Potency read?
A: Its Potency is “inactive”.

Q: For `O=C(CBr)Nc1ccc(Cl)cc1C(=O)c1ccccc1F`, which Potency is on record?
A: Its Potency is “inactive”.

Q: With `COc1ccc(-c2ccccc2)cc1NNC(=O)OC(C)C` as the compound, how does the Potency read?
A: The Potency was “inactive”.

Q: Which Potency does the source give for `O=C(N[C@H](c1ccccc1)[C@@H]1CN2CCC1CC2)c1c(Cl)ccc(C(F)(F)F)c1Cl` here?
A: The Potency was “inactive”.

Q: With `Sc1ccccc1Cl` as the compound, how does the Potency read?
A: Its Potency is “inactive”.

Q: For `CO[C@@H]1[C@H](OC(=O)NC(=O)CCl)CC[C@]2(CO2)[C@H]1[C@@]1(C)O[C@@H]1CC=C(C)C`, which Potency is on record?
A: The Potency was “inactive”.

Q: For `CCC(C)(NC(=O)c1cc(Cl)c(C)c(Cl)c1)C(=O)CCl` (stereo unspecified), which Potency is on record?
A: The Potency was 39.1 µM (active).
